The text below walks through data of PubChem BioAssay (NCI).

A short description of assay [1]: NCI Yeast Anticancer Drug Screen. Data for the rad50 strain (AID 155).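 Note: 0% = growth of vehicle-only cultures of the same strain.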 The following applies: S. cerevisiae rad50 strain growth inhibition, active compounds read high. In a few lines:
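Readout: growth inhibition relative to vehicle-treated cultures. Compound exposure was carried out in a genetically defined yeast strain deficient in DNA damage repair.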

Assay [2] is described as follows: NCI Yeast Anticancer Drug Screen. Data for the mec2-1 strain (AID 157). The following applies: S. cerevisiae mec2-1 strain, active compounds read high. In a few lines: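 Cells of the genetically defined mec2-1 yeast strain are incubated with test compound. Inhibition of growth is calculated against vehicle-treated controls.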
A short description of assay [3]: NCI Yeast Anticancer Drug Screen. Data for the sgs1 mgt1 strain (AID 161).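 Note: 0% = growth of cultures given vehicle only.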 The settings on record: S. cerevisiae sgs1 mgt1 strain, active compounds read high. A digest of the protocol:
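Mutant yeast exposed to compound; growth scored against vehicle-only wells.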

Assay [4] can be described thus: NCI Yeast Anticancer Drug Screen. Data for the cln2 rad14 strain (AID 165).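 Note: 0% = growth equal to vehicle treated cultures.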 The settings on record: S. cerevisiae cln2 rad14 strain, active compounds read high. A digest of the protocol: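 The screen exposed genetically defined yeast (cln2 rad14) to test compounds and scored growth inhibition relative to vehicle-treated controls.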
Assay [5] is described as follows: NCI Yeast Anticancer Drug Screen. Data for the bub3 strain (AID 167). The settings on record: S. cerevisiae bub3 mutant strain, active compounds read high. A digest of the protocol: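 Readout: yeast growth inhibition, expressed relative to vehicle-only wells. The test organism is a mutant strain from a panel with lesions in DNA repair or checkpoint genes.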
Assay [6] is described as follows: NCI Yeast Anticancer Drug Screen. Data for the mlh1 rad18 strain (AID 175). The following applies: S. cerevisiae mlh1 rad18 strain growth inhibition, active compounds read high. In a few lines: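 Compound-treated yeast growth, normalised to vehicle controls. Strain bears defined DNA repair mutations.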
[7] abbreviates: at 5.0 µM (retest, dose inferred, filed as 0.5).
Setting [8] is: at 50.0 µM (retest, dose inferred, filed as 5.0).

This is part of a sample that, as a whole, favours compounds with a hit. Of some 79,000 tested, about 15% had one in any assay. A number with no mark means an inactive call. Activity calls are given as the source filed them. Cut-off read from the data, not from the text of the source: active = growth inhibition above about 70%; inactive = the rest.

Consider `C=C(C)C(CC=C(C)C)Cc1c(O)cc(OC)c2c1OC(c1ccc(O)cc1O)C(O)C2=O` (stereo not given), for which the growth inhibition in assay [1] (setting [7]) was 29%; in assay [1] (setting [8]), 22%; in assay [1] (at 50.0 µM), 34.1%; in assay [2] (setting [7]), 27%; in assay [2] (setting [8]), 28%; in assay [2] (at 50.0 µM) it was 23.4%. For the same compound, the growth inhibition in assay [3] (setting [7]) is -23%; in assay [3] (setting [8]) it was 42%; in assay [3] (at 50.0 µM), 55.2%; in assay [4] (setting [7]) it was 19%; in assay [4] (setting [8]) it was 32%; in assay [4] (at 50.0 µM), 43.9%. The growth inhibition in assay [5] (setting [7]) is -5%; in assay [5] (setting [8]), 38%; in assay [5] (at 50.0 µM) it was 57%.

With `CCOC(=O)OCCSCCOC(=O)OCC`, the growth inhibition in assay [1] (setting [7]) is -14%; in assay [1] (setting [8]), 19%; in assay [1] (at 50.0 µM), -4.35%; in assay [2] (setting [7]), -12%; in assay [2] (setting [8]), 36%; in assay [2] (at 50.0 µM), 17.6%. Moreover, the growth inhibition in assay [3] (setting [7]) is -5%; in assay [3] (setting [8]), 8%; in assay [3] (at 50.0 µM), 14.2%; in assay [4] (setting [7]), 15%; in assay [4] (setting [8]), -6%; in assay [4] (at 50.0 µM), 13.8%. For the same compound, the growth inhibition is -9% in assay [5] (setting [7]), 18% in assay [5] (setting [8]) and 19% in assay [5] (at 50.0 µM).

For the compound `CCCCCCCCCCOC(=O)c1ccccn1`, the growth inhibition in assay [1] (setting [7]) was -6%; in assay [1] (setting [8]) it was 93% (active); in assay [1] (at 50.0 µM), 34.1%; in assay [2] (setting [7]) it was -3%; in assay [2] (setting [8]), 94% (active); in assay [2] (at 50.0 µM), 42.7%. Also, the growth inhibition in assay [3] (setting [7]) was -3%; in assay [3] (setting [8]) it was 60%; in assay [3] (at 50.0 µM), 37.5%; in assay [4] (setting [7]), -3%; in assay [4] (setting [8]), 75% (active); in assay [4] (at 50.0 µM), 17.2%. The growth inhibition is 0% in assay [5] (setting [7]); 80% (active) in assay [5] (setting [8]); 43.2% in assay [5] (at 50.0 µM); -2% in assay [6] (setting [7]); 83% (active) in assay [6] (setting [8]); 62.5% in assay [6] (at 50.0 µM).

Take `c1ccc(N=Nc2ccc3ccccc3c2)cc1`: the growth inhibition in assay [1] (setting [7]) was 5%; in assay [1] (setting [8]), 9%; in assay [1] (at 50.0 µM) it was 16.1%; in assay [2] (setting [7]), 16%; in assay [2] (setting [8]), 10%; in assay [2] (at 50.0 µM) it was 11.8%. The growth inhibition in assay [3] (setting [7]) was 6%; in assay [3] (setting [8]) it was 6%; in assay [3] (at 50.0 µM) it was 3.65%; in assay [4] (setting [7]) it was 1%; in assay [4] (setting [8]) it was 4%; in assay [4] (at 50.0 µM), -5.6%. The growth inhibition is 3% in assay [5] (setting [7]), 17% in assay [5] (setting [8]) and 83% (active) in assay [5] (at 50.0 µM).

Turning to `Cc1cc(O)c(/C=N/c2nc(-c3cccc([N+](=O)[O-])c3)cs2)c(=O)o1`, the growth inhibition is 40% in assay [1] (setting [7]); 99% (active) in assay [1] (setting [8]); 37.9% in assay [1] (at 50.0 µM); 42% in assay [2] (setting [7]); 100% (active) in assay [2] (setting [8]); 30% in assay [2] (at 50.0 µM). For the same compound, the growth inhibition was 52% in assay [3] (setting [7]); 100% (active) in assay [3] (setting [8]); 51.2% in assay [3] (at 50.0 µM); 22% in assay [4] (setting [7]); 99% (active) in assay [4] (setting [8]); 31% in assay [4] (at 50.0 µM). The figures for the growth inhibition in assay [5] (setting [7]), in assay [5] (setting [8]) and in assay [5] (at 50.0 µM) were 51%, 100% (active) and 37.7%, respectively.

With `CS(=O)(=O)OCCN(CCOS(C)(=O)=O)c1ccc(C=Nc2ccc(-c3cnc(-c4ccc(Cl)cc4)s3)cc2)c(Cl)c1`, the growth inhibition in assay [1] (setting [7]) was 1%; in assay [1] (setting [8]), 84% (active); in assay [1] (at 50.0 µM) it was 90% (active); in assay [2] (setting [7]), -3%; in assay [2] (setting [8]), 91% (active); in assay [2] (at 50.0 µM) it was 95% (active). Also, the growth inhibition in assay [3] (setting [7]) was 3%; in assay [3] (setting [8]), 90% (active); in assay [3] (at 50.0 µM) it was 93.8% (active); in assay [4] (setting [7]) it was -6%; in assay [4] (setting [8]), 90% (active); in assay [4] (at 50.0 µM), 90.5% (active). Besides, the growth inhibition in assay [5] (setting [7]) was 3%; in assay [5] (setting [8]) it was 92% (active); in assay [5] (at 50.0 µM), 92.3% (active); in assay [6] (setting [7]), 0%; in assay [6] (setting [8]) it was 89% (active); in assay [6] (at 50.0 µM) it was 92.3% (active).

Regarding `CCOC(=O)/C(=C\c1cccc([N+](=O)[O-])c1)C(C)=O`, the growth inhibition in assay [1] (setting [7]) is 36%; in assay [1] (setting [8]), 98% (active); in assay [1] (at 50.0 µM), 93.2% (active); in assay [2] (setting [7]), 24%; in assay [2] (setting [8]), 99% (active); in assay [2] (at 50.0 µM), 94.8% (active). The growth inhibition in assay [3] (setting [7]) was 33%; in assay [3] (setting [8]) it was 99% (active); in assay [3] (at 50.0 µM) it was 93.2% (active); in assay [4] (setting [7]) it was 27%; in assay [4] (setting [8]), 98% (active); in assay [4] (at 50.0 µM) it was 90.5% (active). Further, the growth inhibition in assay [5] (setting [7]) was 62%; in assay [5] (setting [8]) it was 99% (active); in assay [5] (at 50.0 µM) it was 92% (active).

With `O=CNc1ccc(Oc2ccc(NC=O)cc2)cc1`, the growth inhibition in assay [1] (setting [7]) is -1%; in assay [1] (setting [8]), -18%; in assay [1] (at 50.0 µM) it was 3.6%; in assay [2] (setting [7]), -18%; in assay [2] (setting [8]) it was -19%; in assay [2] (at 50.0 µM) it was 6.75%. The growth inhibition in assay [3] (setting [7]) was 1%; in assay [3] (setting [8]), 1%; in assay [3] (at 50.0 µM), 1.45%; in assay [4] (setting [7]), -1%; in assay [4] (setting [8]), 7%; in assay [4] (at 50.0 µM) it was 61.3%. Besides, the growth inhibition in assay [5] (setting [7]) is -2%; in assay [5] (setting [8]) it was -15%; in assay [5] (at 50.0 µM), -6.45%; in assay [6] (setting [7]), 17%; in assay [6] (setting [8]) it was -5%; in assay [6] (at 50.0 µM), 30.6%.

As to `COc1nc2nc(Cl)cc(C)c2c2ccccc12` (tested in a mixture with another compound), the growth inhibition is 33% in assay [1] (setting [7]); 94% (active) in assay [1] (setting [8]); 98.1% (active) in assay [1] (at 50.0 µM); 11% in assay [2] (setting [7]); 91% (active) in assay [2] (setting [8]); 65.2% in assay [2] (at 50.0 µM). Further, the growth inhibition was 8% in assay [3] (setting [7]); 76% (active) in assay [3] (setting [8]); 52.1% in assay [3] (at 50.0 µM); 3% in assay [4] (setting [7]); 86% (active) in assay [4] (setting [8]); 71.8% (active) in assay [4] (at 50.0 µM). Moreover, the growth inhibition in assay [5] (setting [7]) was 5%; in assay [5] (setting [8]), 94% (active); in assay [5] (at 50.0 µM) it was 78.5% (active); in assay [6] (setting [7]), 17%; in assay [6] (setting [8]) it was 93% (active); in assay [6] (at 50.0 µM), 54.2%.

Consider `Cc1ccc(N=Nc2ccc(N)c3ccccc23)c(S(N)(=O)=O)c1`, for which the growth inhibition in assay [1] (setting [7]) was -4%; in assay [1] (setting [8]), 38%; in assay [1] (at 50.0 µM) it was 27.1%; in assay [2] (setting [7]), 0%; in assay [2] (setting [8]), 24%; in assay [2] (at 50.0 µM) it was 1.95%. Further, the growth inhibition in assay [3] (setting [7]) is -1%; in assay [3] (setting [8]) it was 51%; in assay [3] (at 50.0 µM) it was 44.9%; in assay [4] (setting [7]), -2%; in assay [4] (setting [8]), 29%; in assay [4] (at 50.0 µM), 70.8% (active). Moreover, the growth inhibition is -6% in assay [5] (setting [7]); 61% in assay [5] (setting [8]); 22.2% in assay [5] (at 50.0 µM); 0% in assay [6] (setting [7]); 61% in assay [6] (setting [8]); 13.1% in assay [6] (at 50.0 µM).
